Data: the antibiotic and cytotoxicity screens of Wong et al. (2023)
The whole screen tested about 39,000 compounds, of which about 3,300 (8.5%) were called active. The full list was thinned out, with actives kept by preference.

tested on: HepG2; experiment: cytotoxicity call (relative viability < 0.9); conditions: 10 µM

Row | SMILES | cytotoxicity call
1 | C[C@H](CO)N1C[C@H](C)[C@H](CN(C)C(=O)Nc2cccc3ccccc23)Oc2ncc(C#Cc3cccc(F)c3)cc2C1=O | inactive
2 | C[C@@H]1CN([C@H](C)CO)C(=O)Cc2cc(NC(=O)c3ccncc3)ccc2O[C@H]1CN(C)Cc1ccc(-c2ccccc2)cc1 | inactive
3 | C[C@@H]1CCCCO[C@H](CN(C)C(=O)NC2CCCCC2)[C@H](C)CN([C@@H](C)CO)C(=O)c2cc(NC(=O)c3ccncc3)ccc2O1 | inactive
4 | C[C@H]1CCCCO[C@H](CN(C)C(=O)c2ccncc2)[C@@H](C)CN([C@@H](C)CO)C(=O)c2cc(NS(=O)(=O)c3ccc(Cl)cc3)ccc2O1 | inactive
5 | C[C@H]1CN([C@@H](C)CO)C(=O)c2cc(NC(=O)C3CC3)ccc2O[C@@H]1CN(C)C(=O)NC1CCCCC1 | inactive
6 | C[C@H](CO)N1C[C@H](C)[C@@H](CN(C)CC2CCCCC2)Oc2ccc(NC(=O)Nc3cccc4ccccc34)cc2CC1=O | inactive
7 | C[C@@H]1CCCCO[C@@H](CN(C)C)[C@H](C)CN([C@@H](C)CO)C(=O)c2cc(NC(=O)Nc3cccc4ccccc34)ccc2O1 | inactive
8 | COc1ccc(C2=N[C@@H](c3ccc(Cl)cc3)[C@@H](c3ccc(Cl)cc3)N2C(=O)N2CCNC(=O)C2)c(OC(C)C)c1 | active
9 | COc1ccc2c3c(n(c2c1)C)[C@@H](CO)N(C[C@]13CCN(CC1)CC1CCOCC1)C(=O)Cc1ccccn1 | inactive
10 | COc1cc(C2c3cc4c(cc3C(OC3OC5COC(c6cccs6)OC5C(O)C3O)C3COC(=O)C23)OCO4)cc(OC)c1O (configuration not stated) | active
11 | O=C(C[C@@H]1C[C@@H]2c3cc(NC(=O)NC4CCCC4)ccc3O[C@@H]2[C@@H](CO)O1)NCc1ccc(-c2ccccc2)cc1 | inactive
12 | Cc1noc(C)c1NC(=O)Nc1ccc2c(c1)C(=O)N([C@H](C)CO)C[C@@H](C)[C@H](CN(C)Cc1ccc(C(F)(F)F)cc1)O2 | inactive
13 | COc1ccc(S(=O)(=O)Nc2ccc3c(c2)C(=O)N([C@H](C)CO)C[C@H](C)[C@@H](CN(C)C(=O)Nc2cccc4ccccc24)O3)cc1 | inactive
14 | C[C@@H]1CCCCO[C@@H](CN(C)S(=O)(=O)c2cn(C)cn2)[C@@H](C)CN([C@H](C)CO)C(=O)c2cc(N(C)C)ccc2O1 | inactive
15 | COc1ccc(CN(C)C[C@@H]2OCCCC[C@H](C)Oc3ccc(NC(=O)NC4CCCCC4)cc3C(=O)N([C@H](C)CO)C[C@@H]2C)cc1 | inactive
16 | C[C@@H]1CCCCO[C@@H](CN(C)CC2CCCCC2)[C@H](C)CN([C@H](C)CO)C(=O)c2cc(NC(=O)c3ccccc3)ccc2O1 | inactive
17 | Nc1ncnc2c1c(I)cn2[C@@H]1O[C@H](CO)[C@@H](O)[C@H]1O | active
18 | C[C@H]1CN([C@@H](C)CO)S(=O)(=O)c2ccc(C#CC3(O)CCCC3)cc2O[C@H]1CN(C)C(=O)Nc1ccc(F)cc1 | inactive
19 | C[C@@H]1CCCCO[C@H](CN(C)C(=O)Nc2ccc3c(c2)OCO3)[C@H](C)CN([C@@H](C)CO)C(=O)c2cc(NC(=O)NC3CCCCC3)ccc2O1 | inactive
20 | C[C@@H]1CN([C@@H](C)CO)C(=O)c2cc(NS(=O)(=O)c3ccc(F)cc3)ccc2O[C@@H](C)CCCCO[C@H]1CN(C)CC1CCCCC1 | inactive
21 | CC1CCC2(OC1)OC1CC3C4CCC5CC(O)CCC5(C)C4CCC3(C)C1C2C (configuration not stated) | inactive
22 | CN1CCN2c3ccccc3Cc3ccccc3C2C1.Cl (configuration not stated) | inactive
23 | O=c1c(-c2ccc(O)cc2)coc2c([C@H]3O[C@H](CO)[C@@H](O)[C@H](O)[C@H]3O)c(O)ccc12 | inactive

Row | SMILES | cytotoxicity call
24 | COc1ccc(CN(C)C[C@@H]2Oc3ccc(NS(C)(=O)=O)cc3CC(=O)N([C@H](C)CO)C[C@@H]2C)cc1 | inactive
25 | C[C@H](CO)N1C[C@H](C)[C@H](CN(C)Cc2ccc(C(F)(F)F)cc2)Oc2ccc(NC(=O)CCC(F)(F)F)cc2CC1=O | inactive
26 | C[C@@H]1CN([C@H](C)CO)C(=O)c2cc(NC(=O)CCC(F)(F)F)ccc2O[C@@H](C)CCCCO[C@H]1CN(C)Cc1ccncc1 | inactive
27 | C[C@H](CO)N1C[C@H](C)[C@@H](CN(C)Cc2ccc(Oc3ccccc3)cc2)Oc2c(NC(=O)C3CCCCC3)cccc2C1=O | active
28 | C[C@@H]1CCCCO[C@H](CN(C)Cc2ccc(C(F)(F)F)cc2)[C@@H](C)CN([C@H](C)CO)C(=O)c2cc(NS(=O)(=O)c3cccs3)ccc2O1 | inactive
29 | C[C@@H]1CN([C@H](C)CO)C(=O)c2c(c3ccccc3n2C)-c2ccccc2CO[C@@H]1CN(C)Cc1cccc2c1OCCCO2 | inactive
30 | COc1ccc(S(=O)(=O)Nc2ccc3c(c2)C(=O)N([C@@H](C)CO)C[C@H](C)[C@@H](CN(C)C(=O)Nc2cccc4ccccc24)OCCCC[C@@H](C)O3)cc1 | inactive
31 | Cc1c(Cl)cccc1Nc1ccccc1C(=O)O | inactive
32 | COc1ccc(NC(=O)Nc2ccc3c(c2)C(=O)N([C@H](C)CO)C[C@@H](C)[C@@H](CN(C)Cc2ccncc2)OCCCC[C@@H](C)O3)cc1 | inactive
33 | C[C@H]1CN([C@@H](C)CO)C(=O)c2cccc(NS(=O)(=O)c3ccccc3)c2O[C@H]1CN(C)S(=O)(=O)c1ccc(F)cc1 | inactive
34 | C[C@@H]1CCCCO[C@H](CN(C)C(=O)NC2CCCCC2)[C@H](C)CN([C@H](C)CO)C(=O)c2cc(NC(=O)Nc3cccc4ccccc34)ccc2O1 | inactive
35 | C[C@@H]1CN([C@H](C)CO)C(=O)c2cc(NC(=O)Nc3cccc4ccccc34)ccc2O[C@@H](C)CCCCO[C@H]1CN(C)Cc1ccc(C(F)(F)F)cc1 | inactive
36 | CC(C)NC(=O)Nc1cccc2c1O[C@H](CN(C)Cc1ccc(-c3ccccc3)cc1)[C@@H](C)CN([C@@H](C)CO)C2=O | active
37 | C[C@@H]1CCCCO[C@H](CN(C)C(=O)Nc2ccc(F)cc2)[C@H](C)CN([C@@H](C)CO)C(=O)c2cc(NC(=O)C3CCCCC3)ccc2O1 | inactive
38 | N#C[C@H](N)c1ccc(Cl)cc1 | inactive
39 | CCCN(C)C[C@H]1OCCCC[C@H](C)Oc2ccc(NC(=O)Nc3cccc4ccccc34)cc2C(=O)N([C@@H](C)CO)C[C@H]1C | inactive
40 | C[C@H]1CCCCO[C@H](CN(C)Cc2ccc(Cl)c(Cl)c2)[C@@H](C)CN([C@@H](C)CO)C(=O)c2cc(NC(=O)CCC(F)(F)F)ccc2O1 | inactive
41 | C[C@@H]1CN([C@@H](C)CO)C(=O)Cc2cc(NC(=O)C3CCCCC3)ccc2O[C@@H]1CN(C)Cc1ccc(-c2ccccc2)cc1 | active
42 | COCCOC(=O)N1C(=O)[C@@]2(c3cc(C#CC4=CCCCC4)ccc31)[C@H](C(=O)N1CCc3cc(OC)c(OC)cc3C1)[C@H]1C(=O)O[C@H](c3ccccc3)[C@H](c3ccccc3)N1[C@@H]2c1ccccc1OCCO | active
43 | C=CCC[C@H](Cc1ccc(F)cc1)C(=O)O[C@@H](CNC(=O)[C@@H](CC=C)CC(=O)N[C@@H](CO)Cc1ccccc1)c1ccccc1 | inactive
44 | C[C@@H]1CC=CC[C@@H](c2cccc(Cl)c2)NC(=O)[C@H](Cc2ccccc2)N(C)C(=O)c2ccccc2O1 | inactive
45 | Cc1ccc(S(=O)(=O)N(C)C[C@H]2OCCCC[C@H](C)Oc3ccc(NC(=O)Cc4ccccc4)cc3C(=O)N([C@@H](C)CO)C[C@@H]2C)cc1 | active
46 | C[C@H](CO)N1C[C@H](C)[C@H](CN(C)C(=O)Nc2cccc(F)c2)OCc2ccccc2-c2ccccc2C1=O | inactive

Row | SMILES | cytotoxicity call
47 | CC(C)(C)[S@](=O)N1Cc2cc(C(=O)NCc3ccc4c(c3)OCO4)nc(-c3cccc(-c4cccnc4)c3)c2[C@@H]1CCO | inactive
48 | C=C(C)COc1ccc([N+](=O)[O-])cc1 | inactive
49 | C[C@@H]1CCCCO[C@H](CN(C)S(=O)(=O)c2cccs2)[C@H](C)CN([C@@H](C)CO)C(=O)c2cc(NS(=O)(=O)c3cn(C)cn3)ccc2O1 | inactive
50 | CC(C)Oc1ccc(Cl)cc1CN | inactive
51 | C[C@@H]1CCCCO[C@@H](CN(C)C(=O)C2CCCCC2)[C@H](C)CN([C@H](C)CO)C(=O)c2cc(NC(=O)Nc3cccc4ccccc34)ccc2O1 | inactive
52 | Cn1nccc1C(=O)NCCN | inactive
53 | COCCOC(=O)N1C(=O)[C@@]2(c3cc(C#CC4=CCCCC4)ccc31)[C@H](c1ccc(OCCO)cc1)N1[C@H](c3ccccc3)[C@H](c3ccccc3)OC(=O)[C@H]1[C@@H]2C(=O)N1CCCCCCC1 | inactive
54 | CNC(=O)c1ccc(CO)cc1 | inactive
55 | COC1=C(CC=C(C)C)C(=O)c2ccccc2C1=O | active
56 | COC(=O)c1cn(C)cn1 | inactive
57 | O=C(CCCCCCC(=O)N/N=C/c1cccc(B(O)O)c1)NO | inactive
58 | C[C@H]1CN([C@@H](C)CO)S(=O)(=O)c2ccc(C#CCN(C)C)cc2O[C@H]1CN(C)S(C)(=O)=O | inactive
59 | C[C@@H]1CN([C@H](C)CO)C(=O)c2cc(NC(=O)Nc3ccc(C(F)(F)F)cc3)ccc2O[C@@H]1CN(C)C(=O)NC1CCCCC1 | active
60 | C[C@@H]1CN([C@@H](C)CO)C(=O)c2cc(NS(=O)(=O)c3cn(C)cn3)ccc2O[C@@H](C)CCCCO[C@@H]1CN(C)C(=O)CCCN(C)C | inactive
61 | O=C(C[C@@H]1C[C@H]2c3cc(NC(=O)Nc4ccc(C(F)(F)F)cc4)ccc3O[C@H]2[C@@H](CO)O1)NC1CCCCC1 | inactive
62 | [N-]=[N+]=Nc1ccccc1C[C@]1(C(=O)N2CCCCC2)N=C(c2ccc(OCCCO)cc2)O[C@H]1c1ccccc1 | active
63 | CC(C)CC#Cc1ccc2c(c1)O[C@H](CN(C)C(=O)NC1CCCC1)[C@H](C)CN([C@H](C)CO)S2(=O)=O | inactive
64 | C[C@@H]1CCCCO[C@@H](CN(C)Cc2ccc(C(=O)O)cc2)[C@@H](C)CN([C@@H](C)CO)C(=O)c2cc(NC(=O)Nc3cccc4ccccc34)ccc2O1 | inactive
65 | C[C@H](CO)N1C[C@H](C)[C@H](CN(C)C(=O)CCCN(C)C)OCc2cn(nn2)CCCC1=O | inactive
66 | O=C1NC(=O)[C@@H](c2ccccc2)N1 | inactive
67 | C[C@@H]1CN([C@@H](C)CO)C(=O)c2cc(NC(=O)CCC(F)(F)F)ccc2O[C@@H](C)CCCCO[C@H]1CN(C)Cc1ccc(C(=O)O)cc1 | inactive
